Shown are actives, neighbours in structure and some others; about 31% of the full set was active somewhere.
CYP2C9 act: human CYP2C9 activators, primary screen, biochemical, luminescence; recombinant CYP2C9, luciferin-H conversion; active compounds read high; factor 1 = untreated enzyme, 0 = blocked; activation factor at 5 µM; actives 1.4% (n = 96,000); AID 1024, 2008;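 active = activation factor of 2 or more for CYP2C9 at a 5 µM dose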;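 note: 0 = sulfaphenazole-blocked wells and 1 = vehicle-only wells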
PLAP act: PLAP enzyme activators, biochemical, luminescence, HTS | Alkaline phosphatase, placental type (Homo sapiens), P05187 | AID 696, 2007 | activation fold at 20 µM | purified PLAP enzyme, luminescent substrate read-out; active compounds read high | actives 1.2% (n = 96,000); in the data active = activation fold above about 2
CYP2C19 inhib: blockers of cytochrome P450 2C19 activity – biochemical, luminescence, ADME assay, primary screen; actives 21% (n = 96,000); inhibition, % at 5 µM; AID 778, 2007; CYP2C19 Supersomes, luciferin-H EGE luminescence, 30 min;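 active = CYP2C19 inhibition above a set limit at 5 µM in the primary screen, cut at about 50% in these data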;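 note: plate controls were negative control wells for no effect and 2.5 mM tranylcypromine positive control for full effect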
Target sequence (P33261 whole entry, looked up): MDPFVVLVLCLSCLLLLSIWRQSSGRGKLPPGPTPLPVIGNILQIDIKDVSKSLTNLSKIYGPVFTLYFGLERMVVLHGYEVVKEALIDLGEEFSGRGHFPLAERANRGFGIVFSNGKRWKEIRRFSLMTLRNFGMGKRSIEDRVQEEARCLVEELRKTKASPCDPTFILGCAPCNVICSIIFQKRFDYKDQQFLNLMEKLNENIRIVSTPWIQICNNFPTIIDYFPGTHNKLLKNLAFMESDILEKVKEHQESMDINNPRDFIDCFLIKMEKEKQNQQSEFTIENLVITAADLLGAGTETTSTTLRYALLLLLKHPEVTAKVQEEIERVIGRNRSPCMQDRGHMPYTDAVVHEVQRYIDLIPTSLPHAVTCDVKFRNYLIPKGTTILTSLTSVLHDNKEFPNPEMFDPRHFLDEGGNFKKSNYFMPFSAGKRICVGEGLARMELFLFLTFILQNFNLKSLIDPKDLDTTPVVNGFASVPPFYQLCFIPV
CYP2C9 inhib: blockers of cytochrome P450 2C9 activity – biochemical, luminescence, ADME assay, primary screen; CYP2C9 Supersomes, luciferin-H conversion; inhibition, % at 5 µM; actives 20% (n = 96,000); AID 777, 2007;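 active = blocking of liver enzyme CYP2C9 beyond about 50% at 5 µM, limit read from the data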
CYP2C19 activ: human CYP2C19 activators, primary screen, biochemical, luminescence; Cytochrome P450 2C19 (Homo sapiens), P33261; recombinant CYP2C19, luciferin-H EGE luminescence; active compounds read high; 0 = fully inhibited enzyme, 1 = untreated enzyme; activation factor at 5 µM; 96,000 tested, under 10 active;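 active = activation factor of at least 2 at 5 µM in the primary screen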;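 note: 0 = wells with 2.5 mM tranylcypromine and 1 = vehicle-only wells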
* = called active by the depositor; . = no result given.

SMILES	CYP2C9 act	PLAP act	CYP2C19 inhib	CYP2C9 inhib	CYP2C19 activ
Cn1cc(S(=O)(=O)NCc2cccs2)c(=O)n(C)c1=O	1.1	1	-18.5	-13.1	1.2
CCOC(=O)NC(NCCc1ccccc1)(C(F)(F)F)C(F)(F)F	0.5	1.1	63.4*	53.4*	0.4
COc1cc2c(cc1OC)CN(CC(=O)NC(=O)NCc1ccco1)CC2	1	1.4	-0.9	-1.2	1
O=C(CCCCCn1c(=S)[nH]c2cc3c(cc2c1=O)OCO3)N1CCN(C2CCCCC2)CC1	0.2	1.4	30.1	80.9*	0.7
COC(=O)c1ccc(NC(=O)COc2ccccc2OC)cc1	0.8	0.8	44.0	19.5	0.6
COC(=O)c1cc(Br)c(=O)n(CCc2ccc(F)cc2)c1	0.4	0.6	93.9*	55.6*	0.1
CC(C)(C)n1nnnc1CN(Cc1ccc(F)cc1)Cc1ccco1	0.1	1.5	92.8*	86.6*	0.1
COc1ccc(C2Nc3ccc4ccccc4c3-c3c2c(=O)oc2ccccc32)cc1 (configuration not stated)	0.2	1.9	12.0	83.3*	0.9
CCOC(=O)N1CCN(c2ccc3nnnn3n2)CC1	1	0.9	56.1*	-1.7	0.4
CCCC(=O)NNC(=O)Nc1ccccc1	1	1.1	4.5	2.7	1
CCOC(=O)N1CCN(c2c(Nc3cc(C)[nH]n3)c(=O)c2=O)CC1	1	0.9	-0.8	0.1	1
Cc1ccc(C)c2[nH]c(=O)c(CN(CC3CCCO3)C(=O)NC3CCCCC3)cc12 (configuration not stated)	0.3	1.4	28.9	72.5*	0.7
Cc1cccc(N(C)C(=O)c2cc3cc4ccc(C)cc4nc3o2)c1	0.8	1.3	70.1*	24.2	0.3
CCOC(=O)Cc1cnc(NC(=O)NC(C(=O)OCC)(c2ccccc2)C(F)(F)F)s1 (configuration not stated)	0.7	1	53.0*	32.7	0.5
Cc1nc2sc(C(c3ccc(F)cc3)N3CCOCC3)c(O)n2n1 (configuration not stated)	1	1.2	-8.3	4.0	1.1
CCC(C)(C)n1nnnc1C(c1ccc(OC)c(OC)c1)N1CCN(c2ccc(OC)cc2)CC1 (configuration not stated)	0.1	1.3	56.8*	88.5*	0.4
CS(=O)(=O)N1CCN(C(=O)c2ccc(Br)s2)CC1	0.6	0.8	94.1*	40.5	0.1
COc1ccc(CCNC(=O)C2CCN(S(=O)(=O)N3CCOCC3)CC2)cc1OC	1.1	1	-11.7	-12.9	1.1
O=C(CSc1nnnn1C1CCCC1)NCc1ccccc1	0.8	1.1	48.2	16.3	0.5
COc1ccccc1NC(=O)COc1ccc(/C=N/NS(=O)(=O)c2ccc(C)cc2)cc1	0.8	1.1	3.2	17.8	1
Cn1c(SCC(=O)Nc2ccc(F)cc2F)nnc1-c1cccnc1	0.8	0.9	11.6	19.1	0.9
O=C(CN1C(=O)NC2(CCCCCCC2)C1=O)N1CCOCC1	1.1	0.9	-4.5	-11.8	1
COC(=O)c1cccc(S(=O)(=O)N(Cc2ccco2)Cc2cc3cc(OC)ccc3[nH]c2=O)c1	0.8	1.2	24.4	22.8	0.8
CC(C)(C)n1nnnc1C(c1cccnc1)N(Cc1ccccc1)Cc1ccco1 (configuration not stated)	0.3	1.4	43.9	72.9*	0.6
Cc1nc(SCC(=O)N2CCN(C(=O)c3ccco3)CC2)c2c(C)c(C)sc2n1	0.3	1.2	50.7*	72.6*	0.5
SMILES	CYP2C9 act	PLAP act	CYP2C19 inhib	CYP2C9 inhib	CYP2C19 activ
O=C(NCc1ccco1)c1cc(S(=O)(=O)N2CCOCC2)ccc1Cl	0.9	1.3	13.1	11.9	0.9
CC1(C)N=C(SCC(=O)Nc2ccc(Cl)cc2)C(c2ccc(Cl)cc2)=N1	0.6	1.1	38.0	40.5	0.6
Cc1ccc(NC(=O)CC(O)(C(F)(F)F)C(F)(F)F)cc1	0.8	0.9	58.9*	19.8	0.4
O=C(NCc1ccco1)c1cccc(N2CCCC2=O)c1	0.6	1.1	21.7	37.8	0.8
O=C(NCc1ccccn1)C1CCN(S(=O)(=O)c2cnc[nH]2)CC1	1.1	1.1	-12.8	-6.2	1.1
CC1(C)C(N(O)C(=O)Nc2ccccc2)N(c2cccc(Cl)c2)C(=O)N1O (configuration not stated)	0.3	0.8	12.4	73.3*	0.9
COc1ccc2cc(Br)ccc2c1CC(=O)NC1CC(C)(C)NC(C)(C)C1	0.9	1.3	16.8	12.6	0.8
O=C(Nc1ccc2c(c1)OCO2)C1(S(=O)(=O)c2ccc(Cl)cc2)CC1	0.2	1	31.0	84.7*	0.7
COC(=O)CNC(=O)C(C)NC(=O)CNC(=O)OCc1ccccc1 (configuration not stated)	1.1	1	.	-5.1	.
CC(=O)C1=C(C)OC(N)=C(C#N)C1c1ccco1 (configuration not stated)	1	1.1	36.5	-3.9	0.6
Cc1ccccc1-c1nc2ccccc2c(=O)n1/N=C/c1ccccc1[N+](=O)[O-]	0.9	0.9	9.4	9.9	0.9
CCOc1ccc2nc(SCC(=O)N3CCN(C(=O)c4ccco4)CC3)sc2c1	0.5	1.7	29.2	53.3*	0.7
CCOC(=O)N1CCN(C(=O)CSc2nc(-c3cccc(C)c3)ns2)CC1	0.3	1.4	49.2	68.8*	0.5
CCOC(=O)C1=C(C)Nc2ncnn2C1c1cccs1 (configuration not stated)	0.8	1	15.9	18.1	0.8
C=CCNC(=O)C(C)Sc1ccc(Cl)cc1 (configuration not stated)	0.6	1.1	70.1*	39.1	0.3
CCn1cc(C(=O)N2CCN(c3ccccn3)CC2)c2cc(OC)c(OC)cc2c1=O	0.4	1.7	12.4	60.5*	0.9
COc1cccc(NC(=O)c2oc3ccccc3c2NC(=O)C2CC2)c1	0.7	1	22.9	29.4	0.8
Cc1cc(C)cc(N(CC(=O)NCC2CCCO2)C(=O)CCC(=O)Nc2cc(C)on2)c1 (configuration not stated)	0.7	1.4	7.7	25.5	0.9
O=C(c1cc(C2CC2)on1)N1CCOCC1	1.1	1	-3.2	-5.1	1
CC(C)(C)NC(=O)C(c1ccco1)N(C(=O)c1csnn1)c1ccccc1 (configuration not stated)	0.9	1.2	13.1	10.2	0.9
CCCOc1ccccc1C(=O)N(Cc1ccco1)C1CCS(=O)(=O)C1 (configuration not stated)	1	1	-3.0	-0.4	1
